From PubChem BioAssay (NCI) come the findings set out here.

Some test systems named below: NCI-H23 lung; NCI-H226 lung; NCI-H322M lung; HOP-62 NSCLC; NCI-H460 lung; HOP-92 NSCLC; NCI-H522 lung; A549/ATCC NSCLC; 786-0 renal; COLO 205 colon; DU-145 prostate; K-562 leukemia; MALME-3M melanoma; MDA-MB-231 breast; RXF 393 renal; SF-268 CNS; SF-295 CNS; SF-539 CNS; UACC-257 melanoma; M14 melanoma.
Common to all, as to assay: NCI-60 one-dose screen, 48 h (100 = growth as untreated, 0 = no growth, -100 = all killed)
Common to all, as to conditions: 10 µM unless noted

The structures appear in SMILES notation. About 83,000 compounds went through this panel and 20% of them were active in at least one assay; those are over-represented in the sample as a whole.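 Cells were grown in 96-well plates and exposed to the test compound at a single concentration for 48 hours; results are reported as percent growth, with values below 10 considered active.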 A number with no mark means an inactive call. Calls of active or inactive are those of the source.

For the compound `Cc1cc(=O)oc2cc(OCCCOc3ccc(/C=C/C(=O)Nc4ccc(Br)cc4)cc3)ccc12`, the growth was 67.8% with NCI-H23 lung; 77.4% with NCI-H226 lung; 94.9% in the assay on NCI-H322M lung; 85.2% in the assay on HOP-62 NSCLC; 9.24% (active) with NCI-H460 lung; 53.5% in the assay on HOP-92 NSCLC. For the same compound, the growth with NCI-H522 lung was 80%; in the assay on A549/ATCC NSCLC, 92.2%; in the assay with 786-0 renal it was 61.7%; in the assay with COLO 205 colon it was 97.7%; in the assay on DU-145 prostate, 67.1%; in the assay with K-562 leukemia, 78.4%. For the same compound, the growth in the assay with MALME-3M melanoma is 40.4%; with MDA-MB-231 breast it was 70.5%; in the assay with RXF 393 renal, 57.8%; in the assay on SF-268 CNS it was 67.8%; with SF-295 CNS it was 95.1%; with SF-539 CNS, 87.9%. For the same compound, the growth was 91.4% in the assay with UACC-257 melanoma and 84% in the assay with M14 melanoma.
As for `C#CCOc1cccc(/C(N)=N/C(N)=N/c2nc3ccccc3s2)c1`, the growth with NCI-H23 lung is 50.2%; in the assay on NCI-H226 lung, 68.1%; with NCI-H322M lung it was 96.3%; in the assay on HOP-62 NSCLC, -36.3% (active); in the assay on NCI-H460 lung, 90.5%; in the assay on HOP-92 NSCLC, 125%. In addition, the growth is 96.9% in the assay with NCI-H522 lung; 10.8% in the assay with A549/ATCC NSCLC; 107% in the assay with 786-0 renal; 119% in the assay with COLO 205 colon; 97.4% in the assay on DU-145 prostate; 82.2% in the assay on K-562 leukemia. For the same compound, the growth in the assay on MALME-3M melanoma was 111%; with MDA-MB-231 breast, 81.9%; with RXF 393 renal, 116%; with SF-268 CNS, 100%; in the assay with SF-295 CNS it was 31.2%; in the assay with SF-539 CNS, 105%. Moreover, the growth with UACC-257 melanoma was 107%; in the assay with M14 melanoma, 95.8%.
On to `N#CC1=C2NCCCNc3oc(nc3C#N)Cc3ccccc3CC(=N1)O2`, for which the growth in the assay with NCI-H23 lung was 90.7%; in the assay on NCI-H226 lung it was 92.3%; in the assay on NCI-H322M lung, 94.5%; in the assay on HOP-62 NSCLC it was 97.8%; with NCI-H460 lung it was 96.8%; in the assay with HOP-92 NSCLC, 94.9%. For the same compound, the growth was 97.1% in the assay on NCI-H522 lung; 98.3% with A549/ATCC NSCLC; 95% with 786-0 renal; 88.1% in the assay with COLO 205 colon; 99% in the assay with DU-145 prostate; 12% with K-562 leukemia. The growth in the assay on MALME-3M melanoma is 97.8%; in the assay with MDA-MB-231 breast, 97.6%; in the assay on RXF 393 renal it was 93.2%; in the assay with SF-268 CNS it was 101%; in the assay with SF-295 CNS, 108%; in the assay on SF-539 CNS, 99.2%. The growth in the assay with UACC-257 melanoma is 92.2%; in the assay on M14 melanoma it was 86.4%.
For the compound `Cn1cc(-c2nnc(N)nc2-c2c[nH]c3ccc(F)cc23)c2cc(Br)ccc21`, the growth in the assay on NCI-H23 lung was 26.4%; in the assay on NCI-H226 lung, 27.4%; with NCI-H322M lung it was 41.8%; in the assay on HOP-62 NSCLC, 30.9%; in the assay on NCI-H460 lung, 13.8%; in the assay with HOP-92 NSCLC it was 56.5%. Moreover, the growth in the assay on NCI-H522 lung is -0.551% (active); in the assay on A549/ATCC NSCLC, 38.6%; with 786-0 renal, 21.5%; in the assay with COLO 205 colon it was 9.15% (active); with DU-145 prostate, 37.8%; in the assay with K-562 leukemia, 6.36% (active). In addition, the growth with MALME-3M melanoma was 41.7%; in the assay with MDA-MB-231 breast, 47.3%; with RXF 393 renal, -12.7% (active); in the assay with SF-268 CNS, 39.7%; in the assay on SF-295 CNS, 9.61% (active); in the assay on SF-539 CNS, 7.43% (active). In addition, the growth in the assay on UACC-257 melanoma was 50.9%; in the assay on M14 melanoma, -6.09% (active).
`COc1ccc(/C=N/NC(=O)c2c(N)nn(C)c2Nc2ccccc2)cc1`: the growth with NCI-H23 lung was 66.9%; in the assay on NCI-H226 lung it was 51.6%; in the assay with NCI-H322M lung, 90%; with HOP-62 NSCLC, 38.8%; in the assay on NCI-H460 lung, 14.6%; with HOP-92 NSCLC, 46.8%. Further, the growth in the assay with NCI-H522 lung is 19.3%; with A549/ATCC NSCLC, 57.1%; in the assay on 786-0 renal it was 58%; in the assay on COLO 205 colon it was 35.8%; in the assay with DU-145 prostate it was 76.3%; in the assay with K-562 leukemia, 19.2%. The growth in the assay on MALME-3M melanoma is 44.7%; in the assay on MDA-MB-231 breast, 65.1%; in the assay with RXF 393 renal, 37.3%; with SF-268 CNS, 58.6%; in the assay on SF-295 CNS, 9.85% (active); in the assay with SF-539 CNS, 40.2%. Moreover, the growth in the assay with UACC-257 melanoma was 56.4%; with M14 melanoma, 13%.
Regarding `COc1ccc2c(c1)C=CC1(O2)Oc2ccc(OC)cc2C=C1C` (stereo not given), the growth with NCI-H23 lung was 39.7%; in the assay with NCI-H226 lung, 57.4%; in the assay on NCI-H322M lung it was 49.5%; in the assay with HOP-62 NSCLC, 51%; in the assay with NCI-H460 lung, 7.29% (active); in the assay on HOP-92 NSCLC, -6.57% (active). The growth is 10.7% with NCI-H522 lung; 18.5% with A549/ATCC NSCLC; 26.5% with 786-0 renal; 2.43% (active) in the assay on COLO 205 colon; 34.1% with DU-145 prostate; 8.41% (active) in the assay with K-562 leukemia. Further, the growth in the assay on MALME-3M melanoma was 55.2%; in the assay on MDA-MB-231 breast it was 2.14% (active); in the assay on RXF 393 renal it was -12.3% (active); with SF-268 CNS, 54.4%; in the assay with SF-295 CNS, 7.92% (active); with SF-539 CNS, -11% (active). Moreover, the results for the growth with UACC-257 melanoma and in the assay with M14 melanoma were 73% and 3.03% (active), respectively.
In the case of `N#Cc1c(-c2ccc(Br)cc2)cc(-c2c[nH]c3ccccc23)nc1N`, the growth was 51.3% in the assay with NCI-H23 lung; 60% in the assay on NCI-H226 lung; 67.6% in the assay on NCI-H322M lung; 42.5% in the assay on HOP-62 NSCLC; 16.7% in the assay on NCI-H460 lung; 43.6% in the assay with HOP-92 NSCLC. The growth in the assay on NCI-H522 lung was 11%; in the assay with A549/ATCC NSCLC it was 42.1%; in the assay with 786-0 renal it was 79.7%; with COLO 205 colon, 51.5%; in the assay with DU-145 prostate it was 70%; in the assay with K-562 leukemia, 18.6%. In addition, the growth in the assay on MALME-3M melanoma is 73.9%; in the assay on MDA-MB-231 breast it was 46%; in the assay with RXF 393 renal, 25.9%; in the assay with SF-268 CNS, 56.9%; in the assay on SF-295 CNS, 52.4%; in the assay with SF-539 CNS it was 43%. Further, the growth in the assay with UACC-257 melanoma was 94.4%; with M14 melanoma it was 44.6%.
